In PubChem BioAssay (NCATS):
Unmarked numbers belong to inactive results. Inconclusive results are not listed. Calls of active or inactive are those of the source. The call rests on the fitted dose curve; in most records, active means well fitted activation curve with a large enough effect; inconclusive means small, poorly fitted or top-dose-only effect; inactive means flat fitted curve, though single readings scatter.

test: Cellular Toxicity (caspase-3) SK-N-SH (AID 661); conditions: SK-N-SH caspase-3 activation, qHTS, DMSO as zero, staurosporine as full; series mostly up to 91.7 µM;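 further: 0% = DMSO basal and 100% = 10 µM staurosporine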
Procedure, shortened: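 Caspase 3/7 activation is measured as a luminescence increase from aminoluciferin released by substrate cleavage in SK-N-SH cells after 16 hr compound treatment; values are AC50 from concentration-response curves.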

SMILES | outcome
Nc1nc(CC(=O)O)cs1 | inactive
CC(=O)CC(C)C | inactive
CCCCC(CC)CO (configuration not stated) | inactive
CCCCC(=O)N(C)C | inactive
O=CNc1ccccc1 | inactive
Clc1ccc(Cl)c(Cl)c1Cl | inactive
C=CCCCCCCC=C | inactive
CCCCCCC=O | inactive
CCCCC(CC)COCC1CO1 (configuration not stated) | inactive
Cc1cc(C)cc(N)c1 | inactive
C=CCOC(=O)COCCC(C)C | inactive
O=C(O)CNC(=O)c1ccc(CO)o1 | inactive
C=C(C)C(N)=O | inactive
CCN(Cc1ccccc1)c1ccccc1 | inactive
O=C(O)c1cccc(Cl)c1Cl | inactive
CC(=O)c1cccc([N+](=O)[O-])c1 | inactive
O=C(O)CNC(=O)c1ccc([N+](=O)[O-])cc1 | inactive
Nc1c(Cl)cc(Cl)cc1Cl | inactive
C=CCCCC | inactive
NC(=O)c1cccc([N+](=O)[O-])c1 | inactive

SMILES | outcome
C=C(C)OC(C)=O | inactive
CC(C)Cc1nccs1 | inactive
CC(C)c1ccccc1 | inactive
CCOCCOCC | inactive
CCC1CO1 (configuration not stated) | inactive
NC(=O)CCCCC(N)=O | inactive
CCOC(C)(C)C | inactive
CC(N)CN (configuration not stated) | inactive
Cc1ccc(C(C)(C)C)cc1 | inactive
Cc1ccc(C#N)cc1 | inactive
Cc1ccc(C)cc1 | inactive
CN(C)CCCCl | inactive
CC(=O)c1nccs1 | inactive
CCc1ccccc1 | inactive
CCCCC(C=O)CC (configuration not stated) | inactive
CC(C)=C1CCC(C)CC1=O (configuration not stated) | inactive
CCCCCCCCC | inactive
C=CCCCCCC | inactive
Cc1ccc(C)c([N+](=O)[O-])c1 | inactive

test: Cellular Toxicity (caspase-3) H-4-II-E (AID 663); conditions: H-4-II-E rat hepatoma, scaled: DMSO 0%, 100 µM tamoxifen 100%; at 92.2 µM (top of the series);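 further: cells exposed to compound for 16 hr before readout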
Procedure, shortened: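 Rat hepatoma H-4-II-E cells (1500/well) plated 5 hr, then exposed to compound titrations for 16 hr at 37 °C. Caspase-Glo 3/7 luminescence read after 20 min at RT; data normalized to DMSO and 100 uM tamoxifen, AC50 from Hill fits.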

SMILES | caspase-3 activation [%]
Nc1nc(CC(=O)O)cs1 | 0.956
CC(=O)CC(C)C | 1.31
CCCCC(CC)CO (configuration not stated) | 1.2
CCCCC(=O)N(C)C | -1.29
O=CNc1ccccc1 | 0.272
Clc1ccc(Cl)c(Cl)c1Cl | -0.982
C=CCCCCCCC=C | 1.95
CCCCCCC=O | 1.06
CCCCC(CC)COCC1CO1 (configuration not stated) | -0.156
Cc1cc(C)cc(N)c1 | -0.0763
C=CCOC(=O)COCCC(C)C | -0.913
O=C(O)CNC(=O)c1ccc(CO)o1 | -0.71
C=C(C)C(N)=O | -0.402
CCN(Cc1ccccc1)c1ccccc1 | 0.0577
O=C(O)c1cccc(Cl)c1Cl | -0.64
CC(=O)c1cccc([N+](=O)[O-])c1 | -1.03
O=C(O)CNC(=O)c1ccc([N+](=O)[O-])cc1 | 0.8
Nc1c(Cl)cc(Cl)cc1Cl | 2.86
C=CCCCC | 0.498
NC(=O)c1cccc([N+](=O)[O-])c1 | -1.74

SMILES | caspase-3 activation [%]
C=C(C)OC(C)=O | 2.67
CC(C)Cc1nccs1 | 0.155
CC(C)c1ccccc1 | 0.504
CCOCCOCC | 1.77
CCC1CO1 (configuration not stated) | 2.93
NC(=O)CCCCC(N)=O | 0.202
CCOC(C)(C)C | -0.707
CC(N)CN (configuration not stated) | 0.364
Cc1ccc(C(C)(C)C)cc1 | 0.123
Cc1ccc(C#N)cc1 | 0.0504
Cc1ccc(C)cc1 | 1.14
CN(C)CCCCl | 0.431
CC(=O)c1nccs1 | 1.15
CCc1ccccc1 | 1.3
CCCCC(C=O)CC (configuration not stated) | 3.13
CC(C)=C1CCC(C)CC1=O (configuration not stated) | -0.0437
CCCCCCCCC | 0.863
C=CCCCCCC | 1.37
Cc1ccc(C)c([N+](=O)[O-])c1 | -0.213

test: Cellular Toxicity (caspase-3) Hek293 (AID 664); conditions: HEK293 caspase-3 activation, DMSO = 0%, 100 µM tamoxifen = 100%; at 92.2 µM (top of the series);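 further: cells exposed to compound for 16 h at 37 °C before readout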
Procedure, shortened: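 Activation of caspase-3/7 is measured as increased luminescence from cleaved peptide-aminoluciferin substrate in HEK293 cells treated 16 hours at 37 °C. AC50 values come from Hill-equation fits of concentration-response data.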

SMILES | caspase-3 activation [%]
Nc1nc(CC(=O)O)cs1 | -1.7
CC(=O)CC(C)C | -0.532
CCCCC(CC)CO (configuration not stated) | 1.6
CCCCC(=O)N(C)C | 1.13
O=CNc1ccccc1 | 1.41
Clc1ccc(Cl)c(Cl)c1Cl | -1.37
C=CCCCCCCC=C | 5.13
CCCCCCC=O | -2.62
CCCCC(CC)COCC1CO1 (configuration not stated) | -2.33
Cc1cc(C)cc(N)c1 | -0.185
C=CCOC(=O)COCCC(C)C | -2.01
O=C(O)CNC(=O)c1ccc(CO)o1 | -0.0261
C=C(C)C(N)=O | -0.593
CCN(Cc1ccccc1)c1ccccc1 | -1.67
O=C(O)c1cccc(Cl)c1Cl | -1.27
CC(=O)c1cccc([N+](=O)[O-])c1 | 2.43
O=C(O)CNC(=O)c1ccc([N+](=O)[O-])cc1 | -2.43
Nc1c(Cl)cc(Cl)cc1Cl | -0.377
C=CCCCC | 1.21
NC(=O)c1cccc([N+](=O)[O-])c1 | 2

SMILES | caspase-3 activation [%]
C=C(C)OC(C)=O | -0.975
CC(C)Cc1nccs1 | 2.01
CC(C)c1ccccc1 | -0.725
CCOCCOCC | 4.51
CCC1CO1 (configuration not stated) | -0.425
NC(=O)CCCCC(N)=O | -0.72
CCOC(C)(C)C | 1.78
CC(N)CN (configuration not stated) | 3.47
Cc1ccc(C(C)(C)C)cc1 | -1.91
Cc1ccc(C#N)cc1 | 0.103
Cc1ccc(C)cc1 | -2.53
CN(C)CCCCl | -0.527
CC(=O)c1nccs1 | 4.27
CCc1ccccc1 | -0.962
CCCCC(C=O)CC (configuration not stated) | 1.03
CC(C)=C1CCC(C)CC1=O (configuration not stated) | -0.681
CCCCCCCCC | -2.1
C=CCCCCCC | -0.874
Cc1ccc(C)c([N+](=O)[O-])c1 | 0.434
